# Assay results: publication PMC7862700, “An all-to-all approach to the identification of sequence-specific readers for epigenetic DNA modifications on cytosine”
# Key:
# Assay in all cases: DAPPL (digital affinity profiling via proximity ligation, sequencing); 10 mM Tris-HCl pH 7.5, 50 mM NaCl, 1 mM DTT, 4% glycerol, room temperature, 30 min; GST-TFs on glutathione beads, 16-mer random dsDNA library, 0.1% formaldehyde crosslink after washing; high values mean tight binding
# Conditions in all cases: protein: recombinant; tags: N-terminal GST; dsDNA, one strand shown
# ELK1 = biological target: T1, ELK1 (Homo sapiens, UniProt P19419 1-428)
# T1 sequence: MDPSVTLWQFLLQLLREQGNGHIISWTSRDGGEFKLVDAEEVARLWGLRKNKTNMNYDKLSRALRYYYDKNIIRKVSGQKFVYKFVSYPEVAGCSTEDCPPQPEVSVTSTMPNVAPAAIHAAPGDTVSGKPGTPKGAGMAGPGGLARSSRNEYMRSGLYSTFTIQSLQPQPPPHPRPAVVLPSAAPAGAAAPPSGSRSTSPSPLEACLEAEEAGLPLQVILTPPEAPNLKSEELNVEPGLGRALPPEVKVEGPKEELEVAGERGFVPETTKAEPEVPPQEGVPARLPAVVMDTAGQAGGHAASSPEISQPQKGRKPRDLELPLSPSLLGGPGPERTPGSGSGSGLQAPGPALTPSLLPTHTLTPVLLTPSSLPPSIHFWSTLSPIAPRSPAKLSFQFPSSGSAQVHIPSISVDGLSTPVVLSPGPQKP
# Outline: (§1)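 Beads coated with glutathione captured GST-fused human transcription factors that had been expressed in yeast, and the factors were then given DNA barcodes and pooled with a tag-only sample. The pools were incubated with 200 nmole of a random double-stranded 16-mer DNA library in Tris/NaCl/DTT/glycerol buffer for 30 min at room temperature, washed, crosslinked with 0.1% formaldehyde and proximity-ligated with BsaI/T4 ligase at 37 °C for 1 h. PCR amplification and Illumina NextSeq500 sequencing came last. Binding signal is each hexamer's read frequency for a factor divided by its frequency for the tag-only sample.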
# EHF = biological target: T2, EHF (Homo sapiens, UniProt Q9NZC4 1-300)
# T2 sequence: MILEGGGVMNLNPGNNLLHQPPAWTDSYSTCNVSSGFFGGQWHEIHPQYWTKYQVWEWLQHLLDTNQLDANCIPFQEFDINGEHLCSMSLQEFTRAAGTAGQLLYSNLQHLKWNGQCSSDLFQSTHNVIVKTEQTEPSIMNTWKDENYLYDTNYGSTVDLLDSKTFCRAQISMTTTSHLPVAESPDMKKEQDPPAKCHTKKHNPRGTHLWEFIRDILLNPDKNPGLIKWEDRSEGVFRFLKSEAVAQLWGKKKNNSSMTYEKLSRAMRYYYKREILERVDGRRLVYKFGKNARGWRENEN
# Outline: as §1
# SPIB = SPIB (Homo sapiens, UniProt Q01892 1-262)
# SPIB, sequence (Q01892 whole entry): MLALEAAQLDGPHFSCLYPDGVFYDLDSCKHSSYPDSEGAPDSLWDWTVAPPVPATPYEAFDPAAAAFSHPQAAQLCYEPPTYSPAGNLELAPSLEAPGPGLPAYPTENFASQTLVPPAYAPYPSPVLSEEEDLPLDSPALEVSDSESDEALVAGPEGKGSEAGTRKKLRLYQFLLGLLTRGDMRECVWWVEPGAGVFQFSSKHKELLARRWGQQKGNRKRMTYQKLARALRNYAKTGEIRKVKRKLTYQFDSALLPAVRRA
# Outline: as §1
# ETV5 = ETV5 (Homo sapiens, UniProt P41161 1-510)
# ETV5, sequence (P41161 whole entry): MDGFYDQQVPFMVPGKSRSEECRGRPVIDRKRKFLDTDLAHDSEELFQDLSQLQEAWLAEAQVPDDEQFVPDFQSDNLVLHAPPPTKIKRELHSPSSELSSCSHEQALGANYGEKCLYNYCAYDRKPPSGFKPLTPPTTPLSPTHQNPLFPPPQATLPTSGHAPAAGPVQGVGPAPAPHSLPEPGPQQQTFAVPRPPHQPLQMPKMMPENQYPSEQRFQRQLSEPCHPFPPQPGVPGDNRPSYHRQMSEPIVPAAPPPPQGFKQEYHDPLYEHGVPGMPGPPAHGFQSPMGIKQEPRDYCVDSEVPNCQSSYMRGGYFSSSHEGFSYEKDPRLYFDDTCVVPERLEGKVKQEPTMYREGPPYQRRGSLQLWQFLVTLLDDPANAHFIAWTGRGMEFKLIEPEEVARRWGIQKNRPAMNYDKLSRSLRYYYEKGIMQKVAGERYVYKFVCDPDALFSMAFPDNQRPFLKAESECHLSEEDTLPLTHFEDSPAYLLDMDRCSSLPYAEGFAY
# Outline: as §1
# SPIC = biological target: T3, SPIC (Homo sapiens, UniProt Q8N5J4 1-248)
# T3 sequence: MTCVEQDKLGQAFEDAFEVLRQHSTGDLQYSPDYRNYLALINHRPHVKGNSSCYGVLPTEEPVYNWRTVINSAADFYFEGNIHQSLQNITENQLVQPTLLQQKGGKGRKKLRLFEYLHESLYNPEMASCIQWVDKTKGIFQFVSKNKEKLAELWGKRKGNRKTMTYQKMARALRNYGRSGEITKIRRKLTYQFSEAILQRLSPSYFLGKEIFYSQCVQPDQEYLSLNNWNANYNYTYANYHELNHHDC
# Outline: as §1
# ELK4 = biological target: T4, ELK4 (Homo sapiens, UniProt P28324-2 1-405)
# T4 sequence: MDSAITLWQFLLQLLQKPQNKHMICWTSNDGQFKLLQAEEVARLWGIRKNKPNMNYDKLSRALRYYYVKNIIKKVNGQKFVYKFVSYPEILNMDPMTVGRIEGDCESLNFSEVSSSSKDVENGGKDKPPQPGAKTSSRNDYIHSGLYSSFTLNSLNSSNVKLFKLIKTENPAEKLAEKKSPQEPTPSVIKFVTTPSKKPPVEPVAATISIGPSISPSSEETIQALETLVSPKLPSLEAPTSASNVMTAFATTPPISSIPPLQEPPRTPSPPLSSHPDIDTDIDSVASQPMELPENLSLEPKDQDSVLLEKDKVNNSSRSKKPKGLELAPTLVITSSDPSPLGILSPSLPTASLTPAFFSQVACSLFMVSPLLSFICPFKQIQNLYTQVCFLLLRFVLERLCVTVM
# Outline: as §1
# ETV3L = biological target: T5, ETV3L (Homo sapiens, UniProt Q6ZN32 1-361)
# T5 sequence: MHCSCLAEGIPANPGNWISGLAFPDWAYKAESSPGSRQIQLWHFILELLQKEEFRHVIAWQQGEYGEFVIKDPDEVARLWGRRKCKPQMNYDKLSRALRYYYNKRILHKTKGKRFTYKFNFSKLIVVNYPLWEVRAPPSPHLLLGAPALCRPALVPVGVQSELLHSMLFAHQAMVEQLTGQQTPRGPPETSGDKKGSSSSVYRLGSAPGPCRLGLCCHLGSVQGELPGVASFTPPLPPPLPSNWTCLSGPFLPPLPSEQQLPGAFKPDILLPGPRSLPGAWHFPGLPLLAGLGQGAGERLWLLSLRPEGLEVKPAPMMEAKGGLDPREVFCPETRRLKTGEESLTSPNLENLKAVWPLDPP
# Outline: as §1
# ETV3 = biological target: T6, ETV3 (Homo sapiens, UniProt P41162-2 1-143)
# T6 sequence: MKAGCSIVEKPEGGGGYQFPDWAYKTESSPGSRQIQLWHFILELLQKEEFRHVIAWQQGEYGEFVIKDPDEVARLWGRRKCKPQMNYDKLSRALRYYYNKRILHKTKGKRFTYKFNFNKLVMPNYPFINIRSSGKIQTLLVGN
# Outline: as §1
# GABPA = biological target: T7, GABPA (Homo sapiens, UniProt Q06546 1-454)
# T7 sequence: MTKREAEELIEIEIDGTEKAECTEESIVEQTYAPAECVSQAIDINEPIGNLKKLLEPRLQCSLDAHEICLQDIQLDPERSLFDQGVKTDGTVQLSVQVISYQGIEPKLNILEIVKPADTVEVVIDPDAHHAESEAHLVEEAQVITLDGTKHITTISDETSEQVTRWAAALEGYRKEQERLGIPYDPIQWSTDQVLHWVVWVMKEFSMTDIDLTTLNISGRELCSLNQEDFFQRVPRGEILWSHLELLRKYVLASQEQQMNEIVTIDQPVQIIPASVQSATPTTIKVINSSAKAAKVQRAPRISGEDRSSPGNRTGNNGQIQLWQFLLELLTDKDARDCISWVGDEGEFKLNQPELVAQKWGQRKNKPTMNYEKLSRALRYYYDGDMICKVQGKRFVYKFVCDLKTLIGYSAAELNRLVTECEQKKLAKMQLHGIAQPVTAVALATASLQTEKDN
# Outline: as §1
# ERF = biological target: T8, ERF (Homo sapiens, UniProt P50548 1-548)
# T8 sequence: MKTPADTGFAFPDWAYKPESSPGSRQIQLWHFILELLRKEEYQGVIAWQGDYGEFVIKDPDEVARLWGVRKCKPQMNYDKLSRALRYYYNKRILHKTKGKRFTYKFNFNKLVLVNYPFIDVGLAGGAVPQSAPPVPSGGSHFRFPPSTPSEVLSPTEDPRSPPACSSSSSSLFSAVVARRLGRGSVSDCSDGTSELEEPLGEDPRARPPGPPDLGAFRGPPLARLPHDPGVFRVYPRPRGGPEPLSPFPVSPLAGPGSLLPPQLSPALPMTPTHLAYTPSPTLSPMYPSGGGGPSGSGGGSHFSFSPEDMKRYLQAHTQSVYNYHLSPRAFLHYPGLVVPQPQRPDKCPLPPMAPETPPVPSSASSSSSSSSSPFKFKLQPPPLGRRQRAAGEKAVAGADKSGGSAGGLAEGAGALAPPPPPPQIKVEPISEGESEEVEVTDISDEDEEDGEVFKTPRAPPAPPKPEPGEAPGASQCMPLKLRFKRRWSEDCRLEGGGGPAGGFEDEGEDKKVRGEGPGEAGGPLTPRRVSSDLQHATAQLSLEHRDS
# Outline: as §1
# SPDEF = biological target: T9, SPDEF (Homo sapiens, UniProt O95238 1-335)
# T9 sequence: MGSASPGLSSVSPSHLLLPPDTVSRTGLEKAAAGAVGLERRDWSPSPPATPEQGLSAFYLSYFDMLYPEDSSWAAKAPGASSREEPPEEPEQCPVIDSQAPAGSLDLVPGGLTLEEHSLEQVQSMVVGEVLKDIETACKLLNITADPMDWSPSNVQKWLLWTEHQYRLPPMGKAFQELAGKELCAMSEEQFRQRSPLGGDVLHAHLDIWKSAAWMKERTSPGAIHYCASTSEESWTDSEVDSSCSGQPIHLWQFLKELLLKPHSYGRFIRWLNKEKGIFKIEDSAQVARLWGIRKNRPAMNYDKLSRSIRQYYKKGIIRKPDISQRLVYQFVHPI
# Outline: as §1
# ELK3 = biological target: T10, ELK3 (Homo sapiens, UniProt P41970 1-407)
# T10 sequence: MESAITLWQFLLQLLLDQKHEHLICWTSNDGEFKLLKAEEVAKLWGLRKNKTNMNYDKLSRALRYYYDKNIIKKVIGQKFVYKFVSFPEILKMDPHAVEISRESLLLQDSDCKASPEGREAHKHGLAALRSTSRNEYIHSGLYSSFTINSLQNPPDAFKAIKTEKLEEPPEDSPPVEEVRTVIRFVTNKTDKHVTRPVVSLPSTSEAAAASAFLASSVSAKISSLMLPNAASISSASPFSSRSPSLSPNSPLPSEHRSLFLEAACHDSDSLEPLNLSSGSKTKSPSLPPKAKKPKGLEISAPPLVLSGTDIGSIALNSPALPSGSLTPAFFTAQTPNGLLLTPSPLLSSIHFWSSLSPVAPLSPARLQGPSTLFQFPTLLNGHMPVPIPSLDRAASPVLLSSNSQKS
# Outline: as §1
# ETV1 = ETV1 (Homo sapiens, UniProt P50549 1-477)
# ETV1, sequence (P50549 whole entry): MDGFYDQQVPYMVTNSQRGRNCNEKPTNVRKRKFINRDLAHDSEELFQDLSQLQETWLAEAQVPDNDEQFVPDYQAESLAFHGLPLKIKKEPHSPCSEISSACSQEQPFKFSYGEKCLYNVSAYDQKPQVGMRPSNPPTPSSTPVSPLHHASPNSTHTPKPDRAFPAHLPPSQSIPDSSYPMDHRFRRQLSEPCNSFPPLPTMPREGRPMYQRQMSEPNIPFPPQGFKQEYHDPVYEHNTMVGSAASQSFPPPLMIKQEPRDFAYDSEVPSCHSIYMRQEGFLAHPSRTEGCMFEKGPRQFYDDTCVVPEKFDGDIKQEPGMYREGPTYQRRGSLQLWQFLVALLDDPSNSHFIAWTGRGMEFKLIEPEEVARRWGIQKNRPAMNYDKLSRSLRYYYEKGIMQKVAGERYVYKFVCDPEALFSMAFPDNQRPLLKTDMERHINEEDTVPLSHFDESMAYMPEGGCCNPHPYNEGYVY
# Outline: as §1
# ETS2 = biological target: T11, ETS2 (Homo sapiens, UniProt P15036 1-469)
# T11 sequence: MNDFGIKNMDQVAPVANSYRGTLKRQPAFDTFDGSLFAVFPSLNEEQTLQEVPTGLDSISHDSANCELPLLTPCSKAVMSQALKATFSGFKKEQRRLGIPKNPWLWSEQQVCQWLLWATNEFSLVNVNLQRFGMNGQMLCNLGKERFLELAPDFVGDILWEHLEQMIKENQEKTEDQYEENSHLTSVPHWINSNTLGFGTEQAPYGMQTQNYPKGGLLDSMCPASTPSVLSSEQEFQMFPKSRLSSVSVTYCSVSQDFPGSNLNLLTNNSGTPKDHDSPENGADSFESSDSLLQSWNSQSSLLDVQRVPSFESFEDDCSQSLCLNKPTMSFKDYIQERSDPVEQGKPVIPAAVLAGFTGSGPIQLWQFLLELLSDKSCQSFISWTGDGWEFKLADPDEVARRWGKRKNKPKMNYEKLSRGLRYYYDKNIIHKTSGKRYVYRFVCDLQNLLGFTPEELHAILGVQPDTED
# Outline: as §1
# ETV7 = biological target: T12, ETV7 (Homo sapiens, UniProt Q9Y603 1-341)
# T12 sequence: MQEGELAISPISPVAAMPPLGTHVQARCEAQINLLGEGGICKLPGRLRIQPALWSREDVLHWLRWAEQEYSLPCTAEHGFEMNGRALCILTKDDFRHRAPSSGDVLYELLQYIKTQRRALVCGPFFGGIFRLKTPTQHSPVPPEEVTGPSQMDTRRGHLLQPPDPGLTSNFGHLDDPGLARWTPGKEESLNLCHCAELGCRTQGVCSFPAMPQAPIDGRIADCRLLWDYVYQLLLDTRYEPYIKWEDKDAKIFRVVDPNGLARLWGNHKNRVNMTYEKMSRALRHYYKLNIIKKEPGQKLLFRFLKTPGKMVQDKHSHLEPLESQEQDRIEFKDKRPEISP
# Outline: as §1
sequence,measurement,setting,value
CAGTTC,binding signal,ELK1,"1.05 fold enrichment (6-mer frequency, TF over GST control)"
same,binding signal,EHF,"1.02 fold enrichment (6-mer frequency, TF over GST control)"
same,binding signal,SPIB,"1.04 fold enrichment (6-mer frequency, TF over GST control)"
same,binding signal,ETV5,"1.04 fold enrichment (6-mer frequency, TF over GST control)"
same,binding signal,SPIC,"1.17 fold enrichment (6-mer frequency, TF over GST control)"
same,binding signal,ELK4,"1.07 fold enrichment (6-mer frequency, TF over GST control)"
same,binding signal,ETV3L,"1.05 fold enrichment (6-mer frequency, TF over GST control)"
same,binding signal,ETV3,"1.13 fold enrichment (6-mer frequency, TF over GST control)"
CTGTAG,binding signal,GABPA,"1.03 fold enrichment (6-mer frequency, TF over GST control)"
same,binding signal,ETV5,"1.02 fold enrichment (6-mer frequency, TF over GST control)"
same,binding signal,SPIC,"1.08 fold enrichment (6-mer frequency, TF over GST control)"
same,binding signal,ERF,"1.02 fold enrichment (6-mer frequency, TF over GST control)"
same,binding signal,SPDEF,"1.03 fold enrichment (6-mer frequency, TF over GST control)"
GGGTAT,binding signal,SPIB,"1.02 fold enrichment (6-mer frequency, TF over GST control)"
same,binding signal,ELK3,"1.04 fold enrichment (6-mer frequency, TF over GST control)"
same,binding signal,ETV5,"1.02 fold enrichment (6-mer frequency, TF over GST control)"
same,binding signal,ELK4,"1.1 fold enrichment (6-mer frequency, TF over GST control)"
same,binding signal,ETV1,"1.01 fold enrichment (6-mer frequency, TF over GST control)"
same,binding signal,ETS2,"1.02 fold enrichment (6-mer frequency, TF over GST control)"
same,binding signal,ETV7,"1.02 fold enrichment (6-mer frequency, TF over GST control)"
